In PubChem BioAssay (EPA / NIEHS) one finds outcome and AC50 data, which are given here for 38 compounds.

Usually AC50 stands for the midpoint of the concentration-response curve, whichever way the signal moves.

Results filed as inconclusive are left out. Calls of active or inactive are those of the source. The calls were made as follows: active = hit-call score of the fitted dose curve at least 0.9, where 1 is the maximum; inconclusive = response in the unintended direction; inactive = score below 0.9.

The assay can be described thus: Tanguay_ZF_120hpf_JAW_legacy: (Legacy) Oregon State University Tanguay Lab 120 Hour Post-fertilization zebrafish Assay for Jaw Malformation (AID 2283638).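 As to AC50: active means more embryos with jaw malformation than DMSO controls.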 As to the method:
Tanguay_ZF_120hpf_legacy is a whole embryo, multiplexed endpoint assay using zebrafish larvae exposed for 120 hours post fertilization on a 96-well plate.Tanguay_ZF_120hpf_JAW_legacy is one of one assay component(s) measured or calculated from the Tanguay_ZF_120hpf_legacy assay. It is designed to make measurements of zebrafish development as detected with brightfield microscopy of developing zebrafish embryos.Data from the assay component Tanguay_ZF_120hpf_JAW_legacy was analyzed into 1 assay endpoints. This assay endpoint, Tanguay_ZF_120hpf_JAW_legacy, was analyzed in the positive analysis fitting direction relative to DMSO as the negative control and baseline of activity. Using a type of morphology reporter, gain-of-signal activity can be used to understand changes in developmentals as they relate to the whole embryo. To generalize the intended target to other relatable targets, this assay endpoint is annotated to the zebrafish development intended target family, where the subfamily is embryonic jaw development.
Zebrafish husbandry: Tropical 5D wild-type adult zebrafish were housed in at an approximate density of 1000 per 100 gallon tank at the Sinnhuber Aquatic Research Laboratory, Oregon State University, Corvallis, OR. Each tank was kept at standard laboratory conditions of 28C on a 14-h light/10-h dark photoperiod in fish water consisting of reverse osmosis water supplemented with a commercially available salt (Instant Ocean). Spawning funnels were placed into the tanks the night prior, and embryos were collected and staged. To increase bioavailability, the chorion was enzymatically removed using pronase (63.6mg/ml, >/= 3.5U/mg, Sigma-Aldrich: P5147) at 4 hours post fertilization (hpf) using a custom automated dechorionator.Chemical exposures: Six hpf dechorionated embryos were placed 1 embryo per well in a 96-well plate prefilled with 90 ul of EM using automated embryo placement systems (AEPS). Ten microliters of each row of dilution plate 2 was added to 2 exposure plates. The final DMSO concentration used was 0.64% (vol/vol). Thirty-two embryos were also exposed to 5uM trimethyltin chloride (positive control). Plates were sealed to prevent evaporation and foil covered to reduce light exposure and kept in a 28C incubator. Embryos were statically exposed until 120 hpf. At 24 hpf, embryos were assessed for photomotor response using a custom photomotor response analysis tool (PRAT) and for developmental toxicity endpoints (MO24: mortality at 24 hpf, DP: developmental progression, SM: spontaneous movement, and NC: notochord distortion). At 120 hpf, locomotor activity was measured using Viewpoint Zebralab and assessed for 18 endpoints. Zebrafish acquisition and analysis program (ZAAP), a custom program designed to inventory, acquire, and manage zebrafish data, was used to collect developmental endpoints as either present or absent (i.e., binary responses were recorded). If mortality occurred for an embryo (at either 24 or 120 hpf), the non-mortality endpoints were not measured.
For `CCC1(c2ccccc2)C(=O)N=C(O)NC1=O` (stereo not drawn), the compound was called inactive.
On the same count and under the same terms, the value for `c1ccc2c(c1)Nc1ccccc1S2` was “inactive”; that for `CC(C)(C)OOC(C)(C)C` was “inactive”; that for `CC(Cl)(Cl)C(=O)O` was “inactive”.
The same measure, in the same setting: the value for `CN(C)C(=O)Cl` was “inactive”; that for `O=[N+]([O-])c1ccc(Cl)c(Cl)c1` was “inactive”; that for `O=C(O)C(Cl)Cl` was “inactive”.
Consider `ClC(Cl)(Cl)c1ccccc1`, for which the compound was called inactive.
As for `O=[N+]([O-])c1ccccc1`, the outcome was inactive.
On the same count and under the same terms, the value for `CCOC(=O)c1ccccc1C(=O)OCC` was “inactive”.
On the same count and under the same terms, next, `Nc1cc2c3c(c1)C(c1ccccc1)=N[C@@H](NC(=O)c1cccnc1)C(=O)N3CC2`: “inactive”.
Same read-out and setting: the value for `CSC(C)(C)C=NO` was “inactive”; that for `COCCOCCO` was “inactive”.
As for `c1ccc(OP(Oc2ccccc2)Oc2ccccc2)cc1`, the compound was classed as inactive.
On the same count and under the same terms, the value for `CCOP(=S)(OCC)SCSCC` was “inactive”.
On the same count and under the same terms, next, `Cc1cccc(N)c1`: “inactive”; `c1cc2c3c(cccc3c1)CC2`: “inactive”.
Consider `O=C(O)C1C(C(=O)O)C2(Cl)C(Cl)=C(Cl)C1(Cl)C2(Cl)Cl` (stereo not drawn), for which the compound was classed as inactive.
Still for that read-out and setting: next, `CCOP(=S)(Oc1ccc([N+](=O)[O-])cc1)c1ccccc1` (stereo not drawn): “inactive”; `CCCCN(CCCC)N=O`: “inactive”.
For the compound `Nc1ccc2ccccc2c1`, the AC50 is 34.9 µM (active).
With `CCCCCCCc1ccc(O)cc1`, the compound was classed as inactive.
Still for that read-out and setting: the value for `Cc1ccc(O)cc1C` was “inactive”; that for `O=P1(N(CCCl)CCCl)NCCCO1` (stereo not drawn) was “inactive”; that for `Cc1ccc([N+](=O)[O-])cc1C` was “inactive”.
As for `CCC(C)(C)c1ccc(O)cc1`, the AC50 is 14.7 µM (active).
Consider `CC(C)(C)c1ccc(O)cc1`, for which the compound was classed as inactive.
Still for that read-out and setting: next, `O=P(Oc1ccccc1)(Oc1ccccc1)Oc1ccccc1`: “inactive”.
In the case of `CCCCc1ccccc1`, the result was inactive.
On the same count and under the same terms, next, `[N-]=[N+]=[N-]`: “inactive”.
On the same count and under the same terms, the value for `CCCCN(CCCC)SN(C)C(=O)Oc1cccc2c1OC(C)(C)C2` was “inactive”; that for `ClC(Cl)c1ccccc1` was “inactive”; that for `CCOc1ccc(C(C)(C)COCc2cccc(Oc3ccccc3)c2)cc1` was “inactive”.
The same measure, in the same setting: next, `OCC1CO1` (stereo not drawn): “inactive”; `CCOS(=O)(=O)OCC`: “inactive”; `Nc1ccc(Cl)cc1`: “inactive”.
As to `CC(Cc1ccc(OCC(=O)O)cc1)NCC(O)c1csc(C(F)(F)F)n1` (stereo not drawn), the compound was classed as inactive.
Still for that read-out and setting: next, `ClC1=C(Cl)C2(Cl)C3C(Cl)C(Cl)CC3C1(Cl)C2(Cl)Cl` (stereo not drawn): “inactive”.
